# Measured values as given in ChEMBL document CHEMBL3988442, “University of Dundee, Small-Polar-MMV Screening Library” (2021).
# Columns and labels:
# [1] = target: T1, Aspartate--tRNA(Asp/Asn) ligase (Mycobacterium tuberculosis (strain ATCC 25618 / H37Rv)) (UniProt P9WFW3); experiment: Assay for Asp RNA synthetase-1 from Mycobacterium tuberculosis; format: functional; set-up: scale not given: direction of the effect not stated beside the values; settings: 30 µM; also: in the data most compounds retested in dose-response had high values
# T1 sequence (whole entry): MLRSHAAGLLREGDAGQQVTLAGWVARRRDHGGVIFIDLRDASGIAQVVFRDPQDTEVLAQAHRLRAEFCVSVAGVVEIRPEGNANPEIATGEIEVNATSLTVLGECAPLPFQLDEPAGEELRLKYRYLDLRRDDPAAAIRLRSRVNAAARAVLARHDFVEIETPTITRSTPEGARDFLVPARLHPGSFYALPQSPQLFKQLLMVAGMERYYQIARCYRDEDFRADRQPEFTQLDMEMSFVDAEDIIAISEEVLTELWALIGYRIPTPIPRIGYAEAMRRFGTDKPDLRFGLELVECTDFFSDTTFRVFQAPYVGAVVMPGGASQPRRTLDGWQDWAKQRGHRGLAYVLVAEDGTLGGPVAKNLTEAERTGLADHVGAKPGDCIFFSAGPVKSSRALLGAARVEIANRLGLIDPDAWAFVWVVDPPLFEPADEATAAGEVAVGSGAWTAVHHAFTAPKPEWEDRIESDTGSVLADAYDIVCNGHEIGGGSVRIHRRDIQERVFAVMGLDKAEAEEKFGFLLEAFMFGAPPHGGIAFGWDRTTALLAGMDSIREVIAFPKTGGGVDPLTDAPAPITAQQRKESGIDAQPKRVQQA
# [2] = target: Shiga toxin 2 (Escherichia coli O157:H7) (UniProt P09385+P09386); experiment: E. coli 0.157:H7 Shiga Toxin SOP - stx2 screening assay; format: functional; set-up: scale not given: direction of the effect not stated beside the values; settings: 30 µM
SMILES,Percent Effect [1] [%],Percent Effect [2] [%]
COc1ccc(Cc2nnc(SC)o2)cc1OC,-2.13,
COc1c(C)cnc(CSc2nnc(C)s2)c1C,-1.18,
Cc1cnc(C)c(N2CCN(Cc3ccc(-c4cc[nH]n4)o3)CC2)n1,0.816,
CN(C)C(=O)CNC(=O)c1cc(Br)c2c(c1)OCCO2,3,
Cc1cc(F)ccc1OC1(C(=O)O)CCN(Cc2cccnc2N)CC1,-3.76,
c1cnn(Cc2nnc(C3CCN(C4CCOCC4)CC3)n2C2CC2)c1,-4.17,
Cc1cccnc1NC(=O)C1CCCN1Cc1ccccc1 (centres undefined),-1.55,
Cc1nnsc1C(=O)N1CCC2(CC1)c1nc[nH]c1CCN2CC(C)C,-1.53,
COc1ccccc1CN1C(=O)O[C@@H]2CN(c3nccs3)C[C@@H]21,-1.39,
Cc1ccc(C(=O)N2CCN(S(C)(=O)=O)CC2)cc1N1CCNC1=O,-4.61,
O=C(NCC1CCSCC1)N(CCCO)C1CCc2ccccc21 (centres undefined),6.01,-37.4
Cc1cnc(N2CCCC3(CCN(Cc4csc(C)n4)C3=O)C2)nc1 (centres undefined),6.32,-0.084
